For eleven compounds, outcome and max activity results are on record in PubChem BioAssay.

For some assays here: Results with a measured potency or affinity are listed apart. Results filed as inconclusive are left out. Values without a mark were called inactive. Some of the results follow. Activity calls are given as the source filed them. Unless noted, no rule for the calls is given here.

A short description of test [1]: cytotoxicity in PAX8-dependent RMG-1 cells, dose response, cell-based, cherry-pick (AID 687029;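 active = signal drop whose fitted half-maximal concentration is at most twice the top valid dose, in every test run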;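 also: cells exposed to compound for 96 hours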). To be noted: RMG-1 viability, CellTiterGlo ATP luminescence, 96 h; series mostly up to 35 µM. In general terms: In ATP-based viability assays light output follows the ATP content of the culture.
Test [2] is described as follows: inhibitors of CMV-promoter luciferase reporter, dose response, counter-screen for Pax8 inhibitor project, cell-based, HEK293, luminescence, dry powder (AID 743020;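 active = signal-lowering compounds whose fitted half-maximal concentration is at or below twice the top tested dose in every run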;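 also: HEK293 cells stably expressing the CMV luciferase reporter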). As to conditions: SteadyGlo luminescence, 24 h; series mostly up to 35 µM. (In general: A reporter such as luciferase makes a cellular process visible.)
The nature of test [3]: non-specific cell cytotoxicity, dose response, cytotoxicity control for PAX8 inhibitor project, plate reader, dry powder samples (AID 743021). As to conditions: cell line, non-specific cytotoxicity counter-screen; series mostly up to 35 µM. In general terms: A counterscreen serves to expose hits that act by an unwanted route or on another target.
Test [4] is described as follows: cytotoxicity in IOSE-T80 ovarian epithelial cells, dose response, selectivity assay for PAX8 inhibitor project, cell-based, cherry-pick (AID 687032;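 active = fitted half-maximal concentration for viability loss no higher than twice the top valid dose, in every repeat run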;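 also: cells exposed to compound for 96 h before reading; 0% = neutral control wells and -100% = 2 µM mitoxantrone kill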). To be noted: CellTiterGlo ATP luminescence, 96 h; series mostly up to 35 µM.
Test [5] can be described thus: IGROV1 ovarian cancer cell cytotoxicity, dose response, PAX8 inhibitor project, plate reader, dry powder samples (AID 743043).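 Also: more negative means fewer viable cells or more cytotoxicity.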 To be noted: series mostly up to 35 µM.
Test [6] is described as follows: NIH:OVCAR-3 ovarian cancer cell cytotoxicity, dose response, PAX8 inhibitor project, plate reader, dry powder samples (AID 743044). As to conditions: NIH:OVCAR-3 ovarian cancer cell viability, active compounds read low; at 4.2 µM unless noted.
A short description of test [7]: IOSE-T80 ovarian epithelial cell cytotoxicity, dose response, cytotoxicity control for PAX8 inhibitor project, plate reader, dry powder samples (AID 743045).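 Also: 0% = neutral control median and -100% = positive control median; more negative values mean more cell killing.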 As to conditions: IOSE-T80 ovarian epithelial cells; series mostly up to 35 µM.
Test [8] in a line: A2780 ovarian cancer cell cytotoxicity, dose response, cytotoxicity control, plate reader, dry powder samples (AID 743046).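 Also: 0% = neutral control wells and -100% = cytotoxic reference compound.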 To be noted: series mostly up to 35 µM.
Test [9] is described as follows: cytotoxicity in OVCAR8 ovarian cancer cells, dose response, PAX8 project, cell-based, plate reader, dry powder samples (AID 743197). As to conditions: series mostly up to 35 µM.
Test [10] in a line: DNA binders by acridine orange displacement, dose response, counter-screen for EWS/Fli inhibitor project, biochemical, fluorescence polarization, cherry-pick (AID 720586;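 active = fitted curve reaches a 35% signal fall AC35 below twice the sample's top valid tested dose, actives reach about 48 µM in these data; inactive = the rest, including activity in the rising direction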;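 also: 0% = neutral control median and -100% = 10 µM mitoxantrone control median; lower polarization ratio signals compound binding to DNA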). As to conditions: salmon sperm DNA acridine orange fluorescence polarization; series mostly up to 68 µM.

In the case of `Cc1ccc(C(=O)N[C@@H](C)CN2C3=NC[C@@H](Cc4ccccc4)N3C[C@H]2Cc2ccc(O)cc2)cc1Br`, the call in [1], in test [2] and in test [3] was inactive.
As for `C[C@]12CC[C@H](O)C[C@H]1CC[C@@H]1[C@@H]2C[C@@H](O)[C@]2(C)[C@@H](C3=CC(=O)OC3)CC[C@]12O`, the result in [1], in test [4] and in test [3] was inactive.
For the compound `COC(=O)C12OCC34C(CC5C(C)=C(O)C(=O)CC5(C)C3C(O)C1O)OC(=O)C(OC(=O)/C=C(\C)C(C)C)C24` (configuration not stated), the call in test [1], in test [4] and in test [3] was inactive.
With `NC(=S)c1cn(C2OC(CO)C(O)C2O)c2ncnc(N)c12` (configuration not stated), the compound was classed as inactive in test [1], in [2] and in test [3].
In the case of `Cc1c(C(=O)c2cccc3ccccc23)c2cccc3c2n1[C@H](CN1CCOCC1)CO3`, the compound was called inactive in [1], in [2] and in [3].
`COc1cccc(C(c2nnnn2-c2ccc3c(c2)OCCO3)N2CCC(n3c(=O)[nH]c4ccccc43)CC2)c1OC` (configuration not stated): the call in test [1], in test [4] and in [3] was inactive.
As to `CC(C)(O)/C=C/C(=O)C(C)(O)C1C(O)CC2(C)C3CC=C4C(C=C(O)C(=O)C4(C)C)C3(C)C(=O)CC12C` (configuration not stated), the outcome in test [4] was inactive.
Take `O=C(Cc1ccccn1)N1CCCCN2[C@@H](CO)[C@@H](c3ccc(-c4ccc(F)cc4)cc3)[C@@H]2C1`: the compound was classed as inactive in test [4], in test [5], in test [7], in test [8] and in test [9]. Also, the max activity in [6] was 9.98%.
In the case of `C[C@]12CC[C@H](O)C[C@H]1CC[C@@H]1C2CC[C@]2(C)[C@@H](C3=CC(=O)OC3)[C@@H](O)C[C@]12O` (some centres not stated), the result in test [10] was inactive.
For the compound `O=C1NC(=O)N(CCc2ccc(F)cc2)C(=O)/C1=C/C=C/c1ccccc1`, the result in [10] was inactive.
For `COc1ccc(-c2ccc([C@@H]3[C@@H](CO)N4CCCCN(C(=O)Cc5ccccc5)C[C@H]34)cc2)cc1`, the outcome in test [5], in [7], in test [8] and in test [9] was inactive. For the same compound, the max activity in test [6] is -18.2% [at 35 µM].
